Assay results published in PubChem BioAssay (Tox21).
Results filed as inconclusive are left out. A call without a number means that no potency is given here. Activity calls are given as the source filed them. Unless noted, calls come from the whole dose curve.

Assays:
[1] = Nuclear factor erythroid 2-related factor 2/antioxidant responsive element (Nrf2/ARE) small molecule agonists: qHTS cell viability counter screen in human keratinocytes (AID 1919968; active = well fitted curve in the direction sought with a large enough effect in the repeat runs; an effect the other way counts as inactive or inconclusive; note: nearly all actives have a fitted effect of over 55% in size; note: potency is the fitted concentration of half-maximal effect)
Procedure, shortened: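 Viability counter-screen: KeratinoSens reporter cells, DMSO-delivered compounds, 23 h at 37 C, CellTiter-Fluor fluorescence.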

[2] = target: Gonadotropin-releasing hormone receptor (Homo sapiens) (UniProt P30968); assay: Human gonadotropin-releasing hormone receptor (GnRHR) small molecule agonists, calcium flux assay in GnRHR-HEK293 cells (AID 1920063); note: nearly all actives have a fitted effect of over 35% in size; note: potency is the fitted concentration of half-maximal effect
Procedure, shortened: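 Tox21-format agonist screen using human GnRHR-expressing HEK293 cells and a fluorescent calcium dye; kinetic 3-min fluorescence reading after compound addition, 15-point concentration series run in triplicate.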

[3] = target: KiSS-1 receptor (Homo sapiens) (UniProt Q969F8); assay: Human kisspeptin (KISS1R) small molecule agonists, calcium flux assay in KISS1R-HEK293 cells (AID 1920064; active = well fitted curve in the direction sought with a large enough effect in the repeat runs; an effect the other way counts as inactive or inconclusive)
Procedure, shortened: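 Intracellular calcium mobilization in KISS1R-HEK293 cells was recorded by fluorescence (Ex/Em 480/540) for 3 min following compound addition to cells pre-loaded 1 h with calcium dye.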

[4] = G protein-coupled receptor (GPCR) small molecule agonists, calcium flux assay: HEK293 wild type cell line counter screen (AID 1920065)
Procedure, shortened: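 In this agonist-mode screen, ATP is the positive control and DMSO the vehicle. Cells grow 18 h before a 1 h dye incubation at 37 C; signal is taken at Ex/Em 480/540 over 3 min.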

[5] = p53 small molecule agonists, cell-based qHTS assay with human liver microsomes (AID 1963577); note: potency is the fitted concentration of half-maximal effect;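 for activation: p53 response element beta-lactamase reporter cells with liver microsomes plus NADPH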
Procedure, shortened: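 HLM-supplemented p53RE-bla reporter assay: 16 h compound exposure at 37 C, microsomes and NADPH each 0.5 mg/mL final, read by fluorescence intensity.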

[6] = p53 small molecule agonists, cell-based qHTS assay with human liver microsomes: qHTS cell viability counter screen (AID 1963579); note: nearly all actives have a fitted effect of over 45% in size
Procedure, shortened: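 Viability of p53RE-bla cells is measured as CellTiter-Glo luminescence following a 16 h, 37 C incubation with compound, liver microsomes from human donors and NADPH.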

[7] = target: 5-hydroxytryptamine receptor 2A (Homo sapiens) (UniProt P28223); assay: 5-hydroxytryptamine receptor 2A (HTR2A) small molecule antagonists, cell-based qHTS assay (AID 1963586); note: nearly all actives have a fitted effect of over 45% in size; note: potency is the fitted concentration of half-maximal effect
Procedure, shortened: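 Antagonist-mode intracellular calcium assay: DOI (4 nM) added after 5 min compound pre-incubation at room temperature to dye-loaded HTR2A-CHO cells. Fluorescence followed for 3 min, sampled every second.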

[8] = target: Muscarinic acetylcholine receptor M1 (Homo sapiens) (UniProt P11229); assay: Cholinergic receptor muscarinic 1 (CHRM1) small molecule agonists, cell-based qHTS assay (AID 1963589); note: nearly all actives have a fitted effect of over 35% in size
Procedure, shortened: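 Stable CHRM1-CHO cells (human receptor) were incubated 18 h, dye-loaded for 1 h at 37 C and exposed to test compounds for agonist activity, with calcium-dependent fluorescence followed kinetically.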

[9] = cAMP Responsive Elements (CRE) small molecule antagonists, cell-based qHTS assay (AID 1963591; active = well fitted inhibition curve with a large enough effect in the signal ratio in the repeat runs, not every such curve was filed as active; the % refers to the signal ratio)
Procedure, shortened: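 qHTS in CRE-bla HEK 293T cells: compound in DMSO, then 0.25 uM NKH477 (final), 3 h at 37 °C/5% CO2; beta-lactamase FRET read-out after 2 h substrate incubation.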

[10] = target: D(2) dopamine receptor (Homo sapiens) (UniProt P14416); assay: Dopamine D2 receptor (DRD2) small molecule agonists, cell-based qHTS assay (AID 1963594); note: nearly all actives have a fitted effect of over 35% in size; note: potency is the fitted concentration of half-maximal effect
Procedure, shortened: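 cAMP accumulation in DRD2-HEK293 cells measured by HTRF after 1 h detection; compounds added 10 min before NKH477 (200nM […]) forskolin-analogue stimulation, 30 min at room temperature, with Ro20-1724 present at 0.1 mM final.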

[11] = target: D(2) dopamine receptor (Homo sapiens) (UniProt P14416); assay: Dopamine D2 receptor (DRD2) small molecule antagonists, cell-based qHTS assay (AID 1963595; active = well fitted inhibition curve with a large enough effect in the signal ratio in the repeat runs, with a control signal flat; the % refers to the signal ratio; note: potency is the fitted concentration of half-maximal effect)
Procedure, shortened: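 In this cell-based antagonist screen, compounds act for 10 min at room temperature before a 30 min challenge with 12 nM quinpirole and 200 nM NKH477. cAMP is quantified by HTRF competition in DRD2-HEK293 cells containing 0.1 mM Ro20-1724.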

[12] = p53 small molecule agonists, cell-based qHTS assay with rat liver microsomes: qHTS cell viability counter screen (AID 1963580); note: nearly all actives have a fitted effect of over 45% in size
Procedure, shortened: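 HCT-116 p53RE-bla, 4,000 cells/well, 5 h pre-incubation; cpd + rat liver microsomes 0.5 mg/mL + NADPH 0.5 mg/mL (final); 16 h, 37 C; CellTiter-Glo, 30 min RT; luminescence.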

[13] = p53 small molecule agonists, cell-based qHTS assay: qHTS cell viability counter screen (AID 1963581); note: nearly all actives have a fitted effect of over 45% in size
Procedure, shortened: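 Compounds are pinned onto HCT-116 p53RE-bla cells and left 16 h at 37 C. Following the reporter FRET read, ATP is quantified by CellTiter-Glo luminescence after 30 min at room temperature.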

[14] = target: 5-hydroxytryptamine receptor 2A (Homo sapiens) (UniProt P28223); assay: 5-hydroxytryptamine receptor 2A (HTR2A) small molecule agonists, cell-based qHTS assay (AID 1963587); note: nearly all actives have a fitted effect of over 30% in size; note: potency is the fitted concentration of half-maximal effect
Procedure, shortened: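 Kinetic calcium-flux fluorescence (2 min, 1 sec intervals) after compound addition in agonist mode. HTR2A-CHO cells were cultured 18 h, then dye-loaded 1 h at 37 C.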

[15] = cAMP Responsive Elements (CRE) small molecule agonists, cell-based qHTS assay (AID 1963590)
Procedure, shortened: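 FRET-based beta-lactamase readout (LiveBLAzer B/G, 2 h RT) quantified CRE activation in HEK 293T CRE-bla cells after 3 h treatment with DMSO-dissolved compounds.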

[16] = target: Beta-2 adrenergic receptor (Homo sapiens) (UniProt P07550); assay: Adrenergic beta2 receptor (ADRB2) small molecule antagonists, cell-based qHTS assay (AID 1963592); note: series mostly up to about 92 µM; nearly all actives have a fitted effect of over 50% in size
Procedure, shortened: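 Cells (CHO, stable ADRB2 overexpression) incubated 18-20hr at 37C; compounds added from DMSO; agonist mix (1nM isoproterenol, 100uM IBMX, 25uM Ro-20-1724) added; 0.5hr RT; d2-cAMP and anti-cAMP-cryptate added; 1hr RT; 665/615 nm read.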

[17] = p53 small molecule agonists, cell-based qHTS assay (AID 1963582; active = well fitted activation curve with a large enough effect in the signal ratio in the repeat runs, not every such curve was filed as active; the % refers to the signal ratio)
Procedure, shortened: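 Agonist activity was scored from beta-lactamase FRET fluorescence in p53RE-bla cells treated 16 h at 37 C with compounds in DMSO, substrate incubation being 2 h at room temperature.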

[18] = target: Muscarinic acetylcholine receptor M1 (Homo sapiens) (UniProt P11229); assay: Cholinergic receptor muscarinic 1 (CHRM1) small molecule antagonists, cell-based qHTS assay (AID 1963588); note: nearly all actives have a fitted effect of over 40% in size; note: potency is the fitted concentration of half-maximal effect
Procedure, shortened: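 CHRM1-CHO calcium-flux assay, antagonist mode. Cells were seeded 18 h, dye-loaded 1 h at 37 C and given compound for 5 min at RT, then acetylcholine was added at 50nM. FDSS fluorescence was read 3 min; 15 concentrations, three runs.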

[19] = target: Beta-2 adrenergic receptor (Homo sapiens) (UniProt P07550); assay: Adrenergic beta2 receptor (ADRB2) small molecule agonists, cell-based qHTS assay (AID 1963593); note: potency is the fitted concentration of half-maximal effect;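 for activation: CHO cells stably overexpressing human ADRB2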
Procedure, shortened: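 CHO cells stably over-expressing ADRB2 were plated overnight at 37C, then dosed with compounds plus a stimulation mix containing 100uM IBMX and 25uM Ro-20-1724 for 0.5hr at room temperature. cAMP was measured by HTRF competition, 1hr.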

[20] = p53 small molecule agonists, cell-based qHTS assay with rat liver microsomes (AID 1963578)
Procedure, shortened: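 Quantitative HTS of the Tox21 10K library: p53RE-bla cells, rat liver microsomes plus NADPH at 0.5 mg/mL final each, 16 h at 37 C, beta-lactamase fluorescence detection.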

Chain of KiSS-1 receptor (Homo sapiens) (Q969F8 whole entry, looked up): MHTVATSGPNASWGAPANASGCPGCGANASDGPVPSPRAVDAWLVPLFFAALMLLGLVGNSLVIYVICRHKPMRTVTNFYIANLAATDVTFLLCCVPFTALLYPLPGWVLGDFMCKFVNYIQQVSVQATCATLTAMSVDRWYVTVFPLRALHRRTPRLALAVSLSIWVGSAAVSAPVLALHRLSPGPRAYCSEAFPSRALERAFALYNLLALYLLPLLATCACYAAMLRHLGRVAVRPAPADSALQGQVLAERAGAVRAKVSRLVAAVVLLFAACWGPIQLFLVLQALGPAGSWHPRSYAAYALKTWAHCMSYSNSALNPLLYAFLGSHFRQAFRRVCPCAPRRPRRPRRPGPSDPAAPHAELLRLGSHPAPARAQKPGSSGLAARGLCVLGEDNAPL
Chain of Gonadotropin-releasing hormone receptor (Homo sapiens) (P30968 whole entry, looked up): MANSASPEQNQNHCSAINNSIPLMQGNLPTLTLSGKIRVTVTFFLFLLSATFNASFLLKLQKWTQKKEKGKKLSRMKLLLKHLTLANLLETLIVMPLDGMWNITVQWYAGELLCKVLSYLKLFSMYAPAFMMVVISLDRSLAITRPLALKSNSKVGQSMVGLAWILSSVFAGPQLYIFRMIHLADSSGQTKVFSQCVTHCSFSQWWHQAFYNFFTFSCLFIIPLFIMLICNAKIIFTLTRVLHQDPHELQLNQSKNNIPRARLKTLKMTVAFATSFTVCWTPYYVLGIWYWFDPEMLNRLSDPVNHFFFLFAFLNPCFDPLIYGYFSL
Chain of Muscarinic acetylcholine receptor M1 (Homo sapiens) (P11229 whole entry, looked up): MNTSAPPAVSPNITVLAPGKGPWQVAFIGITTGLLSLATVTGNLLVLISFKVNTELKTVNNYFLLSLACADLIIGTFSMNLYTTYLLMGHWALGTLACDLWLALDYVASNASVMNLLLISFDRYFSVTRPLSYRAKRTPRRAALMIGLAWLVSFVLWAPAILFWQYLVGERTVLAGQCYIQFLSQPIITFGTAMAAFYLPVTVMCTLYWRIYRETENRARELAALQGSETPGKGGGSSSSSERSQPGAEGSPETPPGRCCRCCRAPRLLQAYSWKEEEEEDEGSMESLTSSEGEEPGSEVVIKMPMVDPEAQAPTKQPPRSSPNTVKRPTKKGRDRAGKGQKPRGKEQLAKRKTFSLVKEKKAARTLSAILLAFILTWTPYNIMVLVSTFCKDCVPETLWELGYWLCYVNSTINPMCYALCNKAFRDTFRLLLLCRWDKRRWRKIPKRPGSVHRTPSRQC
Chain of 5-hydroxytryptamine receptor 2A (Homo sapiens) (P28223 whole entry, looked up): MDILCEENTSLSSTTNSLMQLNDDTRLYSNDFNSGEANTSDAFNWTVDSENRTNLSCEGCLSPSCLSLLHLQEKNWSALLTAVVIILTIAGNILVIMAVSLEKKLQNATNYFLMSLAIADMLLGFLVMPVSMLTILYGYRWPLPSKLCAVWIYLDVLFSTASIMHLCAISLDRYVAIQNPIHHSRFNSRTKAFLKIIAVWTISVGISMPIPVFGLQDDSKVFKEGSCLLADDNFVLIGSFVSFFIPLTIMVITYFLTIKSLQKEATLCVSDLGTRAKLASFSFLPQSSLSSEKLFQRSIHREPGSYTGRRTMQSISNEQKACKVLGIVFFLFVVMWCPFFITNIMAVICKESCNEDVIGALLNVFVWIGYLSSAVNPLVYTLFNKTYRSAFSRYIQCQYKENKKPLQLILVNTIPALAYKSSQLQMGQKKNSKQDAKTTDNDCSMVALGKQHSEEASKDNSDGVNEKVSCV
Chain of Beta-2 adrenergic receptor (Homo sapiens) (P07550 whole entry, looked up): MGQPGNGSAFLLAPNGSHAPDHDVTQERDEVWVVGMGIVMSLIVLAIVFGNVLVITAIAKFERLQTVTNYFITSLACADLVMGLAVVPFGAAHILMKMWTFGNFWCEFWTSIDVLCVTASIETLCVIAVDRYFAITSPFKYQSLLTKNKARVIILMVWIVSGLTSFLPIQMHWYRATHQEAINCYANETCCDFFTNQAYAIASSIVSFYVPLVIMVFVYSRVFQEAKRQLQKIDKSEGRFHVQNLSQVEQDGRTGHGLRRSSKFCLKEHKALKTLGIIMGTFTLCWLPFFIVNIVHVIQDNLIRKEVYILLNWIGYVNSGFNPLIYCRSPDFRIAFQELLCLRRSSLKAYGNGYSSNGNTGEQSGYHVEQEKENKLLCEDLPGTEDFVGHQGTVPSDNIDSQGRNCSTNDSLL
Chain of D(2) dopamine receptor (Homo sapiens) (P14416 whole entry, looked up): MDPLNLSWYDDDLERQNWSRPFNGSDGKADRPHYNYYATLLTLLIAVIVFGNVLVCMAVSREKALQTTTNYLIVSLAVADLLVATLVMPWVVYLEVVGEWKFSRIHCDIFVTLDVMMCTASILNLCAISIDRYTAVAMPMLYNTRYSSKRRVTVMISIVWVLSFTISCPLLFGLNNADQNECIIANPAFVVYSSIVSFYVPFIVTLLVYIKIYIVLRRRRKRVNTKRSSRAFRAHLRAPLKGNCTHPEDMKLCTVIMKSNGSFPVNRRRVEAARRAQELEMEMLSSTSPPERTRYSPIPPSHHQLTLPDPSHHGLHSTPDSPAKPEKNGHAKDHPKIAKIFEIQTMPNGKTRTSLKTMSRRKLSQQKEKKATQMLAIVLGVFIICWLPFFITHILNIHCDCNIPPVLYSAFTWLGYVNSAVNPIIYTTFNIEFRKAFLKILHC

Row | SMILES | Potency [1] | Potency [2] | Potency [3] | Potency [4] | Potency [5] | Potency [6] | Potency [7] | Potency [8] | Potency [9] | Potency [10] | Potency [11] | Potency [12] | Potency [13] | Potency [14] | Potency [15] | Potency [16] | Potency [17] | Potency [18] | Potency [19] | Potency [20]
1 | Oc1c(I)cc(I)cc1I | 30.6 µM (active) | inactive | inactive | inactive | inactive | inactive | 42.1 µM (active) | inactive | inactive | inactive | inactive |  |  |  |  |  |  |  |  | 
2 | [Cl-].[Cl-].[Sn+2] | inactive | inactive | inactive | inactive |  | inactive | inactive | inactive | inactive | inactive | inactive | inactive | inactive | inactive | inactive | inactive |  |  |  | 
3 | CCOP(=S)(OCC)SCCl | inactive | inactive | inactive | inactive |  | inactive | inactive | inactive | inactive | inactive | inactive | inactive | inactive | inactive | inactive | inactive | inactive | inactive | inactive | 
4 | CC1CCCCC1NC(=O)Nc1ccccc1 (stereo unspecified) | inactive | inactive | inactive | inactive | inactive | inactive | inactive | inactive | inactive | inactive | inactive |  |  | inactive | inactive | inactive |  | inactive | inactive | 
5 | COP(=S)(OC)Oc1nc(Cl)c(Cl)cc1Cl | inactive | inactive | inactive | inactive |  | inactive | inactive | inactive |  | inactive | inactive | inactive | inactive | inactive |  | inactive | inactive | inactive |  | 
6 | CCOP(=S)(OCC)SCS(=O)(=O)C(C)(C)C | inactive | inactive | inactive | inactive | 1.82 µM (active) | inactive | inactive | inactive | inactive | inactive | inactive |  | inactive | inactive | inactive | inactive | inactive | inactive |  | 
7 | CCOP(=S)(Oc1cnc(C(C)(C)C)nc1)OC(C)C (stereo unspecified) | inactive | inactive | inactive | inactive |  | inactive | inactive | inactive |  | inactive | inactive | inactive | inactive | inactive |  | inactive | inactive | inactive |  | 
8 | COP(=O)(OC)O/C(=C\Cl)c1cc(Cl)c(Cl)cc1Cl | inactive | inactive | inactive | inactive | 40.8 µM (active) | inactive | inactive | inactive |  | inactive | inactive |  | inactive | inactive | inactive | inactive | inactive | inactive | inactive | 
9 | CN1COCN(Cc2cnc(Cl)s2)/C1=N\[N+](=O)[O-] | inactive | inactive | inactive | inactive |  | inactive |  | inactive | inactive | inactive | inactive |  | inactive | inactive | inactive | inactive | inactive | inactive | inactive | inactive
10 | O=C1OC(c2ccc(O)c(S(=O)(=O)O)c2)(c2ccc(O)c(S(=O)(=O)O)c2)c2c(Br)c(Br)c(Br)c(Br)c21 | inactive | inactive | inactive | inactive |  | inactive | inactive | inactive | inactive | inactive | inactive | inactive | inactive | inactive | inactive | inactive | inactive | inactive |  | inactive
11 | CC(Cc1ccc2c(c1)OCO2)NO (stereo unspecified) | inactive | inactive | inactive | inactive |  | inactive | 0.91 µM (active) | inactive | inactive | inactive | inactive | inactive | inactive | 1.33 µM (active) | inactive | inactive | inactive | inactive | inactive | inactive
12 | CNCC(=O)c1ccc(O)c(O)c1 | inactive | 5.35 µM (active) | inactive | inactive |  |  |  | inactive | inactive | 26.6 µM (active) | 26.6 µM (active) | inactive | inactive | inactive |  |  | inactive | inactive | 0.531 µM (active) | inactive
13 | C#CCC1=C(C)C(OC(=O)C2C(C=C(C)C)C2(C)C)CC1=O (stereo unspecified) | inactive | inactive | inactive | inactive |  | inactive | inactive | inactive |  | inactive |  | inactive | inactive | inactive |  | inactive |  | 11.8 µM (active) |  | 
14 | BrCCCBr | inactive | inactive | inactive | inactive |  | inactive | inactive | inactive | inactive | inactive |  | inactive | inactive | inactive | inactive | inactive |  | inactive | inactive | 
15 | CCC(C)c1cc(C(C)(C)C)cc(-n2nc3ccccc3n2)c1O (stereo unspecified) | inactive | inactive | inactive | inactive |  | inactive | inactive | inactive | inactive | inactive |  |  |  | inactive | inactive | inactive | inactive | inactive |  | inactive
16 | COP(=O)(OC)SCn1c(=O)oc2cc(Cl)cnc21 | inactive | inactive | inactive | inactive | inactive |  | inactive | inactive |  | inactive | inactive |  |  | inactive |  | inactive |  | inactive |  | 
17 | CCC[N+](CCC)(CCC)CCC | inactive | inactive | inactive | inactive | inactive | inactive | inactive | inactive | inactive | inactive | inactive |  | inactive | inactive | inactive | inactive | inactive |  | inactive | 
